Data: PubChem BioAssay (NCI)
About 83,000 compounds went through this panel and 20% of them were active in at least one assay; those are over-represented in the sample as a whole.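 Results are percent growth after 48 hours of single-concentration exposure. 100 means growth as in untreated cells, lower positive values show inhibition; negative values down to -100 show cell death.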 A number with no mark means an inactive call. Active and inactive are the calls of the source.

system: UO-31 renal; experiment: NCI-60 one-dose screen, 48 h (100 = growth as untreated, 0 = no growth, -100 = all killed); settings: 10 µM unless noted
Procedure: Growth inhibition of the UO-31 human tumor cell line is measured as a screen for anti-cancer activity. Cells are grown in 96 well plates and exposed to the test compound for 48 hours. Compounds are tested at a single concentration, which is 10^-5 M for most compounds. The reported endpoint is percent growth (GI% or GIPRCNT), where numbers from 0 - 100% represent growth inhibition, and numbers from -100% - 0 represent cell death. For example, a value of 40 represents 60% growth inhibition. A value of 0 means no net growth occurred over the course of the experiment. A value of -40 indicates 40% of cells at the beginning of the experiment died by the end of the experiment. A value of -100 means all cells are dead at the end of the experiment.
NCI-60 Human Tumor Cell Lines Screen was performed using the standard one-dose NCI protocol, which is described in more detail at https://dtp.cancer.gov/discovery_development/nci-60/default.htm.
Compounds with GIPRCNT values below 10 were considered active. Activity score was based on GIPRCNT using the following formula: […]
Score is 0 for GIPRCNT values of 100 or above, 50 for GIPRCNT values of 0, and 100 for GIPRCNT values of -100.

| Compound | growth |
| --- | --- |
| COc1cc(/C=C\c2cc(/C=C\c3ccc(O)c(OC)c3)n(C(=O)CNc3ccccc3OC)n2)ccc1O | 46.4% |
| O=S(=O)(CCN1CCOCC1)Nc1cc(-c2ccc3ncnc(Nc4ccc(F)c(Cl)c4)c3c2)cnc1Cl | -8.69% (active) |
| C/C(=N/NC(=O)Cn1c2ccccc2c2ccncc21)c1cccs1 | 94.5% |
| COc1ccc(-c2nnc(SCC(=O)Nc3ccc(C(=O)/C=C/c4ccccc4)cc3)o2)cc1OC | 83.9% |
| CCOc1ccc(NC(=O)Nc2cc(C(C)C)ccc2C)cc1 | 15.2% |
| O=C(Nc1cccc([N+](=O)[O-])c1)c1ccc2ccccc2c1O | 49.8% |
| Cc1cn(C2CC(N=[N+]=[N-])C(COP(=O)(O)OP(=O)(O)OP(=O)(O)O)O2)c(=O)[nH]c1=O (stereo not given) | 98.5% |
| CC1=C2C(=C[C@@](C)(CO)[C@@H]2OC(=O)N(C)CCN(C)C(=O)OC(C)(C)C)C(=O)[C@](C)(O)C12CC2 | -60.4% (active) |
| CCC1S/C(=N\N=C(/C)c2ccco2)N(c2ccccc2)C1=O (stereo not given) | 94.8% |
| COc1cc(C(=O)NNC(=O)c2ccccc2C(=O)O)cc(OC)c1OC | 49% |
| COc1ccc(Cl)cc1NC(=O)c1cc2c(n1C)-c1nc(NC(=O)C(C)C)sc1CC2 | 76.7% |
| NS(=O)(=O)c1ccc(Nc2nc(O)c(/C=C3\C=Nc4ccccc43)s2)cc1 | 70.7% |
| CN1CCN(CC(=O)N(C)c2ccc(N=C(c3ccccc3)c3c(O)[nH]c4ccc(C#N)cc34)cc2)CC1 | 23.9% |
| CC(C)NCC(O)COc1ccc(CC(N)=O)cc1 (stereo not given) | 83.5% |
| O=C(NCCNc1nccc(-c2c(-c3cccc(O)c3)nc3sccn23)n1)c1cc(N2CCOCC2)cc(C(F)(F)F)c1 | 87.5% |
| CC(Cc1cccc(C(F)(F)F)c1)NCCOC(=O)c1ccccc1 (stereo not given) | 85.4% |
| COc1ccc(-c2nn(-c3cccc(Cl)c3)cc2-c2cc(-c3ccc(Br)cc3)[nH]c(=O)c2C#N)cc1 | 87.3% |
| COc1ccc(-c2nnc(SCC(=O)Nc3ccc(C(=O)/C=C/c4ccc(OC)c(OC)c4)cc3)o2)cc1 | 73.8% |
| CN1C(=O)C2(SCC(C(=O)NCC(=O)OC(C)(C)C)N2C(=O)C2CCCCC2)c2ccccc21 (stereo not given) | 84% |
| Nc1n[nH]c2cccc(C#Cc3cccc(NC(=O)c4cccc(C(F)(F)F)c4)c3)c12 | 3.58% (active) |

| Compound | growth |
| --- | --- |
| Nc1nc(=S)ss1 | 95.4% |
| S=c1ssnc1-c1ccccn1 | -40.8% (active) |
| O=C(Nc1ccc(-n2ccc3c(NC(=O)c4ccccc4)ncnc32)cc1)Nc1ccc(Cl)c(C(F)(F)F)c1 | 23.5% |
| COc1cc(-c2nc3ccccc3s2)ccc1OCc1nc2n(n1)S(=O)(=O)c1ccccc1N2c1ccccc1 | 82.4% |
| O=C1COc2ccccc2C(=O)N1CCCCNc1ccccc1 | 12.2% |
| O=C(Nc1ccc(-n2cc(-c3ccncc3)c(-c3ccc(O)c(Cl)c3)n2)cc1)Nc1cccc(Cl)c1Cl | 57.2% |
| COc1ccc(Cn2cc(COc3ccc4c5ccnc(C)c5n(CCCc5ccccc5)c4c3)nn2)cc1 | 70.5% |
| Clc1ccc(OCc2nc(-c3ccccc3)n[nH]2)c(Cl)c1 | 77.1% |
| O=C(Cn1c2ccccc2c2ccncc21)N/N=C/c1c[nH]c2ccccc12 | 103% |
| Cc1ccc[n+](CC(=O)c2cccc3ccccc23)c1 | 89.5% |
| CCC1S/C(=N\N=C(/C)c2cc3ccccc3o2)N(c2ccccc2)C1=O (stereo not given) | 75.9% |
| NCC(=O)NS(=O)(=O)OC[C@H]1O[C@@H](n2cnc3c(N)ncnc32)[C@H](O)[C@@H]1O | 6.08% (active) |
| COc1ccc(Cl)cc1NC(=O)c1cc2c([nH]1)-c1nc(NC(=O)C(C)C)sc1CC2 | 51.9% |
| Cc1cc(NCCN(C(C)C)C(C)C)nc(/N=C(\N)Nc2ccc(Cl)c(C(F)(F)F)c2)n1 | -90.9% (active) |
| CC(=O)c1cc2c(c(O)c1C)C(=O)C(=O)c1c(O)cccc1-2 | -97.3% (active) |
| O=C(Nc1ccc(-n2cc(-c3ccncc3)c(-c3ccc(O)c(Cl)c3)n2)cc1)Nc1cc(C(F)(F)F)cc(C(F)(F)F)c1 | 59.6% |
| CC(=O)N1N=C(CCC(=O)c2nc3ccc([N+](=O)[O-])cc3[nH]2)OC1c1ccc(O)cc1 (stereo not given) | 80.9% |
| COc1ccc(/C=C/C(=O)c2ccc(-n3cc(CN4CCN(c5cc6c(cc5F)c(=O)c(C(=O)O)cn6C5CC5)CC4)nn3)cc2)cc1OC | 43.5% |
| CC(C)(C)C(=O)/C=c1/[nH]c(=O)/c(=C/c2ccccc2O)s1 | 67.4% |
| CNC(=O)NN | 71.7% |
